Measurements reported in PubChem BioAssay AID1878 (Sanford-Burnham Center for Chemical Genomics, 2009).
Among all 1,000 compounds or so, about 200 (20%) were called active. Not all results are given here. Entries with a potency or affinity are not part of this list. A number with no mark means an inactive call. Cut-off read from the data, not from the text of the source: active = inhibition above about 55%; inactive = the rest.

What follows are compounds tested against Dual specificity protein phosphatase 3 (Homo sapiens) (UniProt P51452) (assay: VHR1 phosphatase inhibitors, biochemical (AID 1878)). Details: recombinant VHR phosphatase, fluorogenic substrate; at 13.3 µM; hits give high values.
Dual specificity protein phosphatase 3 (Homo sapiens), sequence (P51452 whole entry, looked up): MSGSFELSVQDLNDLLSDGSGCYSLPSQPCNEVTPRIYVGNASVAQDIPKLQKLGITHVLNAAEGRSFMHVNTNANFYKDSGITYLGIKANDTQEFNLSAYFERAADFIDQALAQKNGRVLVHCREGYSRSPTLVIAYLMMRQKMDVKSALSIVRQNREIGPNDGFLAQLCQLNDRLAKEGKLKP
With `CCC(=O)NC1=C(Nc2ccc(N)cc2)C(=O)c2ccccc2C1=O` the inhibition was -7.2%. For `O=[N+]([O-])CC(c1ccc(F)cc1)c1c[nH]c2ccccc12` (stereo unspecified), the inhibition was -0.1%. For `CCn1c(SCC(=O)Nc2ccc(-c3nc4ccc(C)cc4s3)cc2)nnc1-c1ccccc1`, the inhibition was 88.3% (active). In the case of `CCOc1ccc(NC(=O)CCC(=O)NNC(=O)c2ccccc2Cl)cc1`, the inhibition is reported as 2%. In the case of `C/C(=N\N1CCN(c2ccccc2)CC1)c1ccc(O)cc1`, the inhibition is reported as -1.9%. `Cc1ccc(CC(=O)NC2CCN(C)CC2)cc1` showed an inhibition of 21.9%. `CNS(=O)(=O)c1cn(CC(=O)NCc2ccc(N(C)C)cc2)cc1S(=O)(=O)NC` was tested, and the inhibition was 5.7%. `Cc1ccc(S(=O)(=O)N(C)CC(=O)OCC(=O)NC(=O)NC(C)C)cc1` showed an inhibition of -21.6%. Work on `CC(C)OC(=O)CCCNc1ccc([N+](=O)[O-])cc1[N+](=O)[O-]` yielded an inhibition of 5.9%. In the case of `CC(C)c1ccc(NS(=O)(=O)c2cccc3cccnc23)cc1`, the inhibition is reported as -1%. Compound `O=C(O)C(CCCCNS(=O)(=O)c1ccc(F)cc1)NS(=O)(=O)c1ccc(F)cc1` (stereo unspecified) has an inhibition of -6.2%. With `CCCn1c2ccccc2c2cnn(CC(=O)NCCCN3CCCC(C)C3)c(=O)c21` (stereo unspecified) the inhibition was -8.7%. In the case of `O=C(COc1ccccc1Cl)N1CCCCCCC1`, the inhibition is reported as -0.6%. `COCCn1c(SCC(=O)Nc2cccc(C)n2)nnc1-c1ccco1` gave an inhibition of 3.1%. `CCOC(=O)NN=C1CCC(c2ccccc2)CC1` (stereo unspecified) showed an inhibition of -4.2%. Compound `COc1cc(C(=O)NCC2(c3ccccc3)CCCC2)ccc1OC(C)C` has an inhibition of -7.1%. In the case of `Cn1c(=O)oc2cc(S(=O)(=O)N3CCCC(C(=O)NCc4ccc5c(c4)OCO5)C3)ccc21` (stereo unspecified), the inhibition is reported as 9.1%. `CC1(C)CC(NC(=O)C(c2ccccc2)c2ccccc2)CC(C)(C)N1` gave an inhibition of 24%. With `CC(=O)Nc1ccc(N2C(=O)CSC2c2cccc(Br)c2)cc1` (stereo unspecified) the inhibition was 1.4%. In the case of `Cc1ccc(-c2nnn3c2nc(NCCc2ccc(S(N)(=O)=O)cc2)c2ccccc23)cc1`, the inhibition is reported as 98.7% (active). Compound `O=C(Nc1cc(-c2nc3ncccc3o2)ccc1Cl)c1cccs1` has an inhibition of -1.1%. `O=C(NC1CC2CCC(C1)N2Cc1ccccc1)c1ccccc1Br` (stereo unspecified) showed an inhibition of -2.7%. `CCCC(=O)Nc1ccc(S(=O)(=O)N2CCOCC2)cc1` was tested, and the inhibition was -5.6%. Compound `CC1CCCC(C)N1/N=C/c1ccc(O)c(O)c1` (stereo unspecified) has an inhibition of 2.9%. `CC(=O)Nc1c(-c2ccccc2)c2cc(Br)ccc2[nH]c1=O` gave an inhibition of -0.4%. `COc1ccc(C(=O)OC2CC[C@@]3(C)C4CCC5[C@]6(O)CC(O)[C@@]7(O)C(CN8CC(C)CCC8[C@@]7(C)O)[C@]6(O)C[C@@]53O[C@]24O)cc1OC` (stereo partly specified) gave an inhibition of -10.1%. Compound `CCOc1ccccc1C(=O)NC1CC2CCCC(C1)N2Cc1ccc(C)cc1` (stereo unspecified) has an inhibition of 9.8%. Compound `Nn1c(SCC(=O)Nc2ccccc2F)nnc1C1CCCCC1` has an inhibition of 18.2%. Work on `CN1C=CC=C/C1=C1/SC(=S)N(Cc2ccccc2)C1=O` yielded an inhibition of -8%. `CCC(CO)(CO)N(CC(=O)Nc1ccc(OC)cc1)CC(=O)Nc1ccc(OC)cc1` gave an inhibition of 5.4%. In the case of `COc1nc(Nc2nc3ccccc3c(=O)[nH]2)nc2ccc(C)cc12`, the inhibition is reported as 89.8% (active). In the case of `COc1ccc(NC(=O)CN2C(=O)/C(=C3\SC(=S)N(CCC(=O)O)C3=O)c3ccccc32)cc1`, the inhibition is reported as 74.7% (active). With `CCCN1CCC(=O)N([C@H](CSc2ccccc2)CC(C)C)CC1` the inhibition was -3.5%. In the case of `O=C(CSc1n[nH]c(=O)[nH]c1=O)Nc1ccc2c(c1)C(=O)c1ccccc1C2=O`, the inhibition is reported as 98% (active). Compound `O=C(O)CCSC1CC(=O)N(c2ccccc2)C1=O` (stereo unspecified) has an inhibition of 16.8%. Compound `Cc1ccc(NC(=O)COc2cccc(-n3cnnn3)c2)cc1[N+](=O)[O-]` has an inhibition of -11.9%. In the case of `O=C(C1CC1)N1N=C(c2cccc(Br)c2)CC1(O)C(F)(F)F` (stereo unspecified), the inhibition is reported as 2.7%. With `O=C(Nc1nnc(SCc2c(Cl)cccc2Cl)s1)c1ccc2ncsc2c1` the inhibition was 66.9% (active). `CCCCNC(=O)CCc1c(C)nc2c(c(C)nn2-c2ccccc2)c1C` showed an inhibition of -6.7%. With `COc1ccc2[nH]c(=O)c(-c3noc(-c4ccc(F)cc4)n3)cc2c1` the inhibition was 97.2% (active). For `Cc1ccc(S(=O)(=O)NC2CCCCCC2)cc1C(N)=O`, the inhibition was -4.2%. `CC(C(=O)Nc1cccc(S(=O)(=O)N2CCOCC2)c1)N1CCN(C)CC1` (stereo unspecified) was tested, and the inhibition was -1.7%. With `CC(C)N(C)Cc1nnnn1CC(=O)N(C)Cc1ccc(F)cc1` the inhibition was 0.7%. `Oc1ccc(/C=N/Nc2ncc(Cl)cc2Cl)cc1` was tested, and the inhibition was 14.3%. With `COC(=O)c1ccccc1NC(=O)CCS(=O)(=O)c1ccc(Br)cc1` the inhibition was 89.7% (active). `Cc1ccc(NC(=O)NN2CCN(C)CC2)cc1C` showed an inhibition of -0.5%. With `COc1ccc(Nc2nc(-c3sc(C)nc3C)cs2)c(OC)c1` the inhibition was 23%. `CCN(CC(=O)Nc1ccc2c(c1)OCCO2)C(=O)COc1ccc(C)cc1` showed an inhibition of 7.4%. For `Fc1cccc(/C=N/n2c(C3CCCCC3)n[nH]c2=S)c1`, the inhibition was 0.6%. With `O=C(CCc1nnc2ccc(NCc3ccccc3)nn12)NC1CCCCC1` the inhibition was 4.6%. `O=C(N/N=C1/C(=O)c2cccc3cccc1c23)c1ccc(Cl)cc1` was tested, and the inhibition was 98.9% (active). Work on `Cc1cc(C)cc(NCc2cc(=O)oc3cc(C)c(O)cc23)c1` yielded an inhibition of 8.5%. Compound `COc1cc(Cl)ccc1OCc1cc(C(=O)NCC(C)c2ccccc2)no1` (stereo unspecified) has an inhibition of 11.7%. For `COc1cc(/C=N/n2c(C)nc3ccccc3c2=O)ccc1O`, the inhibition was 16.3%. For `CC1=C(C(=O)Nc2cccc(C(=O)N3CCC(C(N)=O)CC3)c2)SCCO1`, the inhibition was 4.8%. Compound `CC(C)CCN1CCC(n2nccc2NC(=O)C2CCOC2)CC1` (stereo unspecified) has an inhibition of -5.2%. For `O=C(Nc1ccccc1-c1nnn(CC(=O)N2CCOCC2)n1)c1ccc(F)cc1`, the inhibition was -1.6%. For `COc1ccc(NC(=O)NCCN2CCCCC2)cc1`, the inhibition was -10.3%. `Cc1ccc(NC(=O)C(=O)NCc2ccc(/C=N/NC(=O)c3c(C)nc4ccccn34)o2)cc1` showed an inhibition of 18.4%. With `O=C(CCC1CCN(Cc2ccc(Cl)cc2)CC1)NC1CC1` the inhibition was -8.1%. For `Cc1ccc2oc(Nc3nc(-c4ccccc4)cc(=O)[nH]3)nc2c1`, the inhibition was 61.1% (active). With `CCCn1c(C(O)c2ccc(OC)c(OC)c2)nc2ccccc21` (stereo unspecified) the inhibition was 7%. Work on `Cc1cc(NC(=O)CCSc2ccc(Cl)cc2)no1` yielded an inhibition of 2.1%. Compound `C/C(=N\NC(=O)CNC(=O)c1cccc(F)c1)c1ccc2ccccc2c1` has an inhibition of 1.1%. Work on `CN1C(=O)CN=C(c2ccc(Cl)cc2)c2cc(Cl)ccc21` yielded an inhibition of 16%. `COc1cccc2[nH]c3c(=O)[nH]cnc3c12` showed an inhibition of -1.7%. `COc1ccccc1N1CCN(S(=O)(=O)c2ccc3c(c2)CC(C)N3C(C)=O)CC1` (stereo unspecified) showed an inhibition of 2.4%. For `O=C(NCc1ccccc1Cl)C1CCC(CNc2nc(=S)[nH]c3ccccc23)CC1` (stereo unspecified), the inhibition was -7%. `COc1ccc(-c2ccnc3[nH]n(-c4ccccc4)c(=O)c23)cc1` showed an inhibition of 7.3%. With `CCC1C(=O)C(C)(C)C(=O)OC1c1ccc([N+](=O)[O-])cc1` (stereo unspecified) the inhibition was -5.8%. Compound `c1ccc(NC2=NCCCS2)cc1` has an inhibition of -2.2%.
